Measured values from PubChem BioAssay.
A number with no mark means an inactive call. For some assays here: Entries with a potency or affinity are not part of this list. Active and inactive are the calls of the source. Unless noted, how the calls were made is not given here.

What was measured:
[1] = antimalarial activity against Dd2 strain (AID 2302;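 active means growth inhibition above 50% at the single 2 µM test dose, taken to imply half-maximal potency below 2 µM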;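 further: 0% = DMSO untreated growth and 100% = chloroquine plus artemisinin killed control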); conditions: P. falciparum Dd2 in RBCs, LDH growth readout, 72 h; at 2 µM; hits give high values
[2] = HepG2 cytotoxicity, primary screen, cytotoxicity control for P. falciparum antimalarial project, cell-based, ATP luminescence (AID 2303;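 active means inhibition above 50%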;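 further: 0% = DMSO wells and 100% = digitonin-killed cells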); conditions: HepG2 viability, 24-48 h, at 10 µM, hits give high values
[3] = target: L-lactate dehydrogenase (Plasmodium falciparum (isolate CDC / Honduras)) (UniProt Q27743); assay: PfLDH activity inhibition – cell lysate, 3D7 strain, counter-screen for P. falciparum growth inhibition project (AID 2304);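 further: 0% = vehicle and 100% = reference inhibitor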; conditions: P. falciparum 3D7 crude extract, LDH APAD/NBT absorbance; at 2 µM; hits give high values
[4] = inhibition of 3D7 malaria parasite growth – strain 3D7 (AID 2306);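 further: 0% = DMSO wells and 100% = chloroquine plus artemisinin control wells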; conditions: P. falciparum 3D7 erythrocytic growth, LDH absorbance, 72 h; at 2 µM; hits give high values
[5] = target: Calcium-dependent protein kinase 1 (Plasmodium falciparum (isolate 3D7)) (UniProt P62344); assay: PfCDPK1 kinase inhibitors, biochemical, TCAMS library (AID 1159585; cut-off not given, nearly all actives have IC50 up to about 0.98 µM;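 further: inhibitors leave more ATP so luminescence rises with inhibition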); conditions: recombinant PfCDPK1, Kinase-Glo ATP depletion luminescence
[6] = target: Plasmodium falciparum protein kinase 6 (PK6, PF3D7_1337100) (UniProt Q8IDW1); assay: PfPK6 kinase inhibitors, biochemical, TCAMS library (AID 1159586); conditions: recombinant PfPK6, Kinase-Glo ATP depletion luminescence
[7] = target: Protein kinase 7 (PK7), Plasmodium falciparum 3D7 (PF3D7_0213400) (UniProt Q7YTF7); assay: inhibition of Plasmodium PK7 catalytic activity – biochemical, TCAMS antimalarial set, Kinase-Glo luminescence (AID 1159587); conditions: recombinant PfPK7, Kinase-Glo ATP depletion luminescence
[8] = target: Calcium-dependent protein kinase 4 (Plasmodium falciparum (isolate 3D7)) (UniProt Q8IBS5); assay: PfCDPK4 kinase inhibitors, biochemical, TCAMS library (AID 1159588; cut-off not given, nearly all actives have IC50 up to about 0.91 µM); conditions: recombinant PfCDPK4, Kinase-Glo ATP depletion luminescence
Calcium-dependent protein kinase 4 (Plasmodium falciparum (isolate 3D7)), sequence (Q8IBS5 whole entry, looked up): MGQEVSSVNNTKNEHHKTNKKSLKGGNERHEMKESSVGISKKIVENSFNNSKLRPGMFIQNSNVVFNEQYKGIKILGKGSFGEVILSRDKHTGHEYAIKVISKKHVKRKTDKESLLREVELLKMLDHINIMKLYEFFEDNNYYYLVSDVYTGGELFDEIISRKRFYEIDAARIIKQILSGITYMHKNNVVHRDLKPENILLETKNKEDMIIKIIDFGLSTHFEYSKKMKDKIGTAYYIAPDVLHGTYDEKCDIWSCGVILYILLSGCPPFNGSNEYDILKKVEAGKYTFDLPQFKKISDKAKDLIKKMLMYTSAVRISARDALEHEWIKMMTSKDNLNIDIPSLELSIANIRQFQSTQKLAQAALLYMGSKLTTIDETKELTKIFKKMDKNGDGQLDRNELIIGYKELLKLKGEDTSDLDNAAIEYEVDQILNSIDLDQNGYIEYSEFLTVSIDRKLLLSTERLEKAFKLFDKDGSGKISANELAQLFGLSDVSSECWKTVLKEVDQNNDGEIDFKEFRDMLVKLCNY

Protein kinase 7 (PK7), Plasmodium falciparum 3D7 (PF3D7_0213400), sequence (Q7YTF7 1-343): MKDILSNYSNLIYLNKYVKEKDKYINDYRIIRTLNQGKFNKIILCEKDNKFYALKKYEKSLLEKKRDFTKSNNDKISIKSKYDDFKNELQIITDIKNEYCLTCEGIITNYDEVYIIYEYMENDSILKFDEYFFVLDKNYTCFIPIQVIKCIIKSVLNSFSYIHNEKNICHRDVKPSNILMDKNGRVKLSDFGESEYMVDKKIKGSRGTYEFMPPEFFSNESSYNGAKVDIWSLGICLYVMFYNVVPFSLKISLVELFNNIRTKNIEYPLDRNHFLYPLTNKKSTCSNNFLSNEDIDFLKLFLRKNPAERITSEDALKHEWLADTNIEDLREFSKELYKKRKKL
Plasmodium falciparum protein kinase 6 (PK6, PF3D7_1337100), sequence (Q8IDW1 1-305): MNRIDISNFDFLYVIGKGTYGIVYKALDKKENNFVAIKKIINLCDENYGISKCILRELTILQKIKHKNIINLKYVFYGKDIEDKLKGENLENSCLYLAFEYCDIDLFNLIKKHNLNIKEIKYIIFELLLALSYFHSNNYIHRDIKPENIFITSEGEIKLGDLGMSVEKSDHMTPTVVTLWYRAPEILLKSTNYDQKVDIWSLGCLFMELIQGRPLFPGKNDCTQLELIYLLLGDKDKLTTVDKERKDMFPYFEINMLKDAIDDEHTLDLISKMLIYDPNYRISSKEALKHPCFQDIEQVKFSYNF
L-lactate dehydrogenase (Plasmodium falciparum (isolate CDC / Honduras)), sequence (Q27743 whole entry, looked up): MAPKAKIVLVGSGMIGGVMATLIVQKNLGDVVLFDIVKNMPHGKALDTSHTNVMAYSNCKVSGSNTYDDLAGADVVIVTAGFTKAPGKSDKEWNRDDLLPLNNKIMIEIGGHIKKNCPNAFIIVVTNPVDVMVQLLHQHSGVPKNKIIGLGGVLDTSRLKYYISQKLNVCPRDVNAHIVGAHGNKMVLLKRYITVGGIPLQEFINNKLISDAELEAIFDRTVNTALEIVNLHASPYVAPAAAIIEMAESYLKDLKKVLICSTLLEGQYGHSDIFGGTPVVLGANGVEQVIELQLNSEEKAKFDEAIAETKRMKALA
Calcium-dependent protein kinase 1 (Plasmodium falciparum (isolate 3D7)), sequence (P62344 whole entry, looked up): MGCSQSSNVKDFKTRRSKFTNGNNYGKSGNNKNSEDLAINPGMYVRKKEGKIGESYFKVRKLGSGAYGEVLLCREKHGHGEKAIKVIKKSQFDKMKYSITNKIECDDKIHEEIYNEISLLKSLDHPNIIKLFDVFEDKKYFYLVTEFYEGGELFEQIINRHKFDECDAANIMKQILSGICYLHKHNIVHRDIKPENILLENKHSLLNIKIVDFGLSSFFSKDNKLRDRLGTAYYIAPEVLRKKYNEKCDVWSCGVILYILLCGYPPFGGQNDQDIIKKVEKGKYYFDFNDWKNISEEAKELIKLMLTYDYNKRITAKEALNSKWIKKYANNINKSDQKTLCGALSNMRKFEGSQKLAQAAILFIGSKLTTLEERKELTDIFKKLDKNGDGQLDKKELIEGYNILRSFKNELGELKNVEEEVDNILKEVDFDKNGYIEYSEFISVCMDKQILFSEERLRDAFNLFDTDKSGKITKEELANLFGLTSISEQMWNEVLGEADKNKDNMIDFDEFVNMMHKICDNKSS

Structure (SMILES)	growth inhibition [1]	inhibition [2]	inhibition [3] [%]	growth inhibition [4]	outcome [5]	outcome [6]	outcome [7]	outcome [8]
COc1cc(NC(=O)c2sc(-c3ccc(Cl)cc3)cc2Cl)ccc1OCCN1CCCC1	21%	72% (active)	4	93% (active)	inactive	inactive	inactive	inactive
COc1cc(C)nc2ccc(NC(=O)COCC(=O)Nc3ccc4nc(C)cc(OC)c4c3)cc12	41%	67% (active)	7	100% (active)	inactive	inactive	inactive	inactive
COc1ccc(-c2ccc(NC(=O)c3cccc(Cl)c3)c(F)c2)cc1CNC(C)C	14%	19%	-5	93% (active)	inactive	inactive	inactive	inactive
COc1ccc(F)cc1-c1ccc(C(=O)N2CCCN(c3ccc(C#N)cn3)CC2)cc1	100% (active)	9%	-2	99% (active)	inactive	inactive	inactive	inactive
COc1cc(C(=O)N2COCC(CCCN3CCC(N4CCCC4)CC3)(c3ccc(Cl)c(Cl)c3)C2)cc(OC)c1OC (stereo not given)	70% (active)	5%	-1	95% (active)	inactive	inactive	inactive	inactive
COc1cc(Nc2nccc(Nc3ccc4c(C)[nH]nc4c3)n2)cc2ccccc12	82% (active)	13%	5	102% (active)	inactive	inactive	inactive	inactive
CCCCC(CC)C(=O)C(NC(=O)[C@H](CSC(c1ccccc1)(c1ccccc1)c1ccccc1)NC(=O)OC(C)(C)C)C(=O)OC (stereo not given in full)	31%	8%	0	88% (active)	inactive	inactive	inactive	inactive
COc1ccc(Nc2cc(C)c3cc(NC(=O)c4ccncc4)ccc3n2)cc1	26%	0%	2	98% (active)	inactive	inactive	inactive	inactive
Cc1cc(Nc2ccccc2)nc(Nc2ccccc2C)n1	27%	8%	5	85% (active)	inactive	inactive	inactive	inactive
O=C(c1ccc2ccccc2n1)N1CCCc2cc(Br)ccc21	74% (active)	19%	-3	97% (active)	inactive	inactive	inactive	inactive
c1cc(CNCCN2CCNCC2)cc(-c2cccc(-c3nc4ccccc4[nH]3)c2)c1	1%	11%	-3	89% (active)	inactive	inactive	inactive	inactive
C[C@@H](CC1CCCCC1)OC(=O)N[C@H]1CCN(C#N)C1	83% (active)	7%	1	95% (active)	inactive	inactive	inactive	inactive
COc1ccc(N2C(N)=NC(N)=NC2(C)C)cc1OC	-4%	13%	-2	95% (active)	inactive	inactive	inactive	inactive
CC(=O)CSC(C=Cc1ccc(N(C)C)cc1)=Nc1ccccc1	42%	38%	-4	81% (active)	inactive	inactive	inactive	inactive
NS(=O)(=O)c1cccc(-c2ccc3ncc(N4CCOCC4)nc3c2)c1	74% (active)	17%	-4	96% (active)	inactive	inactive	inactive	inactive
Cc1ccc2c(c1)NC[C@@]21CCN(C[C@@H](O)C2CCN(c3ccnc(Cl)c3)CC2)C[C@@H]1C	69% (active)	46%	-5	87% (active)	inactive	inactive	inactive	inactive
COc1ccc(CNCc2ccc(F)cc2)cc1-c1ccc(S(=O)(=O)NCCN2CCCC2)c(C)c1	56% (active)	55% (active)	-2	98% (active)	inactive	inactive	inactive	inactive
Cc1ccc(N2C(N)=NC(N)=NC2(C)C)cc1Cl	77% (active)	66% (active)	-4	90% (active)	inactive	inactive	inactive	inactive
O=C(/C=C/c1ccccc1)N1CCOC(CCN2CCC(c3ccccc3)CC2)(c2ccc(Cl)c(Cl)c2)C1 (stereo not given)	63% (active)	4%	2	89% (active)	inactive	inactive	inactive	inactive
O=C(NCc1cc2c(cc1Cl)OCO2)c1ccc(CNC2CCN(Cc3ccccc3)CC2)cc1	47%	11%	-3	100% (active)	inactive	inactive	inactive	inactive

Structure (SMILES)	growth inhibition [1]	inhibition [2]	inhibition [3] [%]	growth inhibition [4]	outcome [5]	outcome [6]	outcome [7]	outcome [8]
C=CCOC(=O)O[C@@H]1[C@@H](OC(=O)OCC=C)[C@@H](OC)O[C@H](COC(c2ccccc2)(c2ccccc2)c2ccccc2)[C@H]1OC(=O)OCC=C	96% (active)	5%	2	95% (active)	inactive	inactive	inactive	inactive
CC(C(=O)NC1CCN(c2ccnc(Nc3ccc(F)cc3)n2)C1)c1ccc(Cl)cc1 (stereo not given)	90% (active)	17%	-4	95% (active)	inactive	inactive	inactive	inactive
CO/C(=C\C=C\c1cc2cc(Cl)c(Cl)cc2[nH]1)C(=O)NCCCN1CCCC[C@H]1C	91% (active)	41%	3	100% (active)	inactive	inactive	inactive	inactive
Cc1nnsc1C(=O)Nc1cccc(-c2cccc(-c3nc4ccccc4[nH]3)c2)c1	34%	14%	1	100% (active)	inactive	inactive	inactive	inactive
Cc1cc(-c2cccc(CNC3CCN(C)CC3)c2)ccc1S(=O)(=O)NC1CCC1	96% (active)	33%	3	101% (active)	inactive	inactive	inactive	inactive
Cc1[nH]c(C)c(-c2cc3ccccc3o2)c(=O)c1Cl	13%	1%	-2	92% (active)	inactive	inactive	inactive	inactive
Cc1cc(N2C(N)=NC(N)=NC2(C)C)ccc1Cl	-2%	66% (active)	-5	95% (active)	inactive	inactive	inactive	inactive
O=C(Nc1ccc(C(F)(F)F)cc1)c1ccc(S(=O)(=O)NC2CCN(CC3CCCCC3)CC2)cc1	20%	30%	1	101% (active)	inactive	inactive	inactive	inactive
CCCCCOc1ccc(C=NNc2nc(-c3ccccc3)cc(=O)[nH]2)cc1	86% (active)	0%	-2	88% (active)	inactive	inactive	inactive	inactive
CC(CN(C)C)C(=O)Nc1cccc(-c2cccc(-c3nc4ccc(F)cc4[nH]3)c2)c1 (stereo not given)	94% (active)	29%	5	101% (active)	inactive	inactive	inactive	inactive
CC(C)c1ccc(NC(=O)c2ccc(C(=O)NCC3CCN(CC4CCCCC4)CC3)cc2)cc1	18%	26%	-3	92% (active)	inactive	inactive	inactive	inactive
NC1CCN(c2cnn(Cc3cccc(NC(=O)Nc4ccc(-c5ccccc5)cc4)c3)c(=O)c2Cl)CC1	11%	5%	-3	89% (active)	inactive	inactive	inactive	inactive
CCN(CC)CCN(Cc1ccc(-c2ccc(C(F)(F)F)cc2)cc1)C(=O)c1c[nH]c2ccc(Br)cc12	74% (active)	80% (active)	-4	90% (active)	inactive	inactive	inactive	inactive
CCN(CC)CCN(Cc1ccc(-c2ccc(Cl)s2)cc1)C(=O)Cn1c(CCc2cccc(F)c2F)nc(=O)c2ccccc21	27%	24%	-4	96% (active)	inactive	inactive	inactive	inactive
CCc1ccc2nc(-c3ccc(F)cc3)nc(SCC(=O)Nc3sc(C)c(C)c3C#N)c2c1	5%	-15%	1	98% (active)	inactive	inactive	inactive	inactive
COc1cc(O)c2c(=O)c(OC)c(-c3cccc(Cl)c3OCC(=O)O)oc2c1OC	-2%	-6%	-1	100% (active)	inactive	inactive	inactive	inactive
CN1CCN(CC(=O)Nc2ccc(-c3csc(-c4nc5ccccc5[nH]4)c3)cc2)CC1	46%	6%	-4	99% (active)	inactive	inactive	inactive	inactive
O=C(Nc1ccc(-c2ccc(-c3nc4ccccc4[nH]3)s2)cc1)Nc1ccc(Cl)c(Cl)c1	99% (active)	89% (active)	2	102% (active)	inactive	inactive	inactive	inactive
O=S(=O)(/C=C/c1ccccc1)N(Cc1ccc(-c2ccc(CNCCc3ccccc3)cc2)cc1)CC1CCCCN1 (stereo not given)	96% (active)	99% (active)	-2	100% (active)	inactive	inactive	inactive	inactive
COc1ccc(-c2ccccc2CNc2nc(NCCc3ccc(O)cc3)nc(N3CCNCC3)n2)cc1	3%	48%	-3	86% (active)	inactive	inactive	inactive	inactive
